Test results as given in publication PMC5540273 (PLoS ONE, 2017).

How the values were obtained:
Details in all cases: concentration: 1 μM,replicates: in singlicate; n = 1
MAPKAPK5 = system: MAPKAPK5
MARK1 = system: MARK1
MARK2 = system: MARK2
MARK3 = system: MARK3
MARK4 = system: MARK4
MAST1 = system: MAST1
MEK1 = system: T1, MEK1
T1 construct: gene MAP2K1

MEK2 = system: T2, MEK2
T2 construct: gene MAP2K2

MEK3 = system: T3, MEK3
T3 construct: gene MAP2K3

MEK4 = system: T4, MEK4
T4 construct: gene MAP2K4

MEK5 = system: T5, MEK5
T5 construct: gene MAP2K5

MEK6 = system: T6, MEK6
T6 construct: gene MAP2K6

MELK = system: MELK
MERTK = system: MERTK
MET = system: MET
MINK = system: T7, MINK
T7 construct: gene MINK1

MKK7 = system: MKK7
MKNK1 = system: MKNK1
MKNK2 = system: MKNK2
MLCK = system: T8, MLCK
T8 construct: gene MYLK3
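Further: KINOMEscan kinase panel screen.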

| SMILES | %Inh (MAPKAPK5) | %Inh (MARK1) | %Inh (MARK2) | %Inh (MARK3) | %Inh (MARK4) | %Inh (MAST1) | %Inh (MEK1) | %Inh (MEK2) | %Inh (MEK3) | %Inh (MEK4) | %Inh (MEK5) | %Inh (MEK6) | %Inh (MELK) | %Inh (MERTK) | %Inh (MET) | %Inh (MINK) | %Inh (MKK7) | %Inh (MKNK1) | %Inh (MKNK2) | %Inh (MLCK) |
| --- | --- | --- | --- | --- | --- | --- | --- | --- | --- | --- | --- | --- | --- | --- | --- | --- | --- | --- | --- | --- |
| COc1ccc(C[C@@H](CN)NC(=O)c2cc(Br)c(-c3ccnc4[nH]ccc34)s2)cc1.Cl.Cl [GSK1389063] | 0% | 0% | 54% | 63% | 1% | 0% | 1% | 22% | 95.2% | 69% | 43% | 100% | 100% | 70% | 33% | 78% | 82% | 13% | 97% | 95.4% |
| Cc1ccc2c(-c3ccncc3)c(-c3ccc(F)cc3)nn2c1.Cl [GW461484] | 0% | 0% | 0% | 0% | 0% | 6% | 0% | 0% | 0% | 0% | 9% | 0% | 14% | 13% | 0% | 72% | 0% | 23% | 37% | 0% |
| Cc1cc2cn[nH]c2cc1-c1cccc2c(N)c(C(N)=O)nnc12 | 16% | 0% | 5% | 0% | 0% | 36% | 28% | 45% | 58% | 68% | 43% | 4% | 5% | 0% | 7% | 55% | 27% | 11% | 23% | 0% |
| NC(=O)c1cc(-c2ccccc2)cc2c(C3CCNCC3)c[nH]c12 [GSK301362] | 0% | 0% | 0% | 0% | 5% | 0% | 0% | 0% | 35% | 34% | 16% | 0% | 0% | 38% | 9% | 56% | 18% | 0% | 13% | 0% |
| Cl.Oc1cc(-c2nc(-c3ccccc3)[nH]c2-c2ccncc2)ccc1Cl [SB-386023] | 0% | 0% | 2% | 0% | 9% | 21% | 0% | 2% | 7% | 23% | 11% | 0% | 23% | 0% | 9% | 5% | 10% | 0% | 12% | 0% |
| CNC(=O)c1ccccc1Sc1ccc2c(/C=C/c3ccccn3)n[nH]c2c1 | 0% | 0% | 35% | 1% | 6% | 0% | 0% | 0% | 0% | 0% | 77% | 29% | 0% | 19% | 12% | 57% | 0% | 0% | 0% | – |
| Cc1ccc(-n2nc(C(C)(C)C)cc2NC(=O)Nc2ccc(OCCN3CCOCC3)c3ccccc23)cc1 [GW839464] | 0% | 18% | 21% | 2% | 7% | 0% | 0% | 0% | 0% | 0% | 11% | 0% | 7% | – | 9% | 84% | 0% | 14% | 0% | 0% |
| CC(C)N1C(=O)Cc2cc(Nc3ncc(C(F)(F)F)c(NCc4cccc(S(C)(=O)=O)c4)n3)ccc21 | 25% | 27% | 38% | 42% | 25% | 48% | 27% | 47% | 51% | 37% | 60% | 16% | 0% | 52% | 81% | 44% | 2% | 3% | 45% | 6% |
| Cc1occc1-c1nc(N)c(OC[C@@H](N)Cc2c[nH]c3ccccc23)cc1-c1cc2c(C)n[nH]c2cn1 [GSK1660450] | 0% | 70% | 71% | 71% | 57% | 19% | 0% | 0% | 39% | 0% | 77% | 0% | 35% | 31% | 0% | 97.5% | 0% | 0% | 7% | 2% |
| CCN(CC)CCOc1ccc(Nc2ncc3cc(-c4c(Cl)cccc4Cl)c(=O)n(C)c3n2)cc1 [SB-601273] | 0% | 20% | 87% | 84% | 6% | 48% | 98.1% | 98.7% | 38% | 47% | 100% | 33% | 62% | 95.9% | 78% | 96.2% | 11% | 90% | 26% | 98.4% |
| C[C@@H]1CCN(C(=O)CC#N)C[C@@H]1N(C)c1ncnc2[nH]ccc12 | 0% | 0% | – | – | 0% | 0% | 0% | 0% | 0% | 0% | 0% | 0% | 23% | 0% | 0% | 0% | 0% | 0% | 0% | 0% |
| C[C@H]1Oc2cc(cnc2N)-c2c(nn(C)c2C#N)CN(C)C(=O)c2ccc(F)cc21 | 0% | 15% | 9% | 0% | 6% | 6% | 0% | 30% | 83% | 65% | 0% | 60% | 30% | 20% | 10% | 0% | 0% | 0% | 0% | 0% |
| CCn1c(-c2nonc2N)nc2c(C#CC(C)(C)O)nc(OCCN)cc21.Cl.Cl [GSK902056] | 0% | 0% | 0% | 0% | 0% | 28% | 0% | 0% | 37% | 26% | 10% | 0% | 0% | 0% | 0% | 0% | 0% | 0% | 0% | 0% |
| O=C(NCCCN1CCOC1=O)c1cnc(NCc2cc(Cl)ccc2Cl)nc1NC1CCCC1 | 0% | 13% | 0% | 30% | 5% | 19% | 0% | 30% | 10% | 0% | 27% | 16% | 20% | 75% | 63% | 10% | 0% | 11% | 0% | 0% |
